Experimental data as given in the supplement of paper PMC6089552.
In all, about 3,200 compounds went through this assay and about 300 (9.4%) showed activity. The list comes from a sample in which actives are over-represented; it also holds similar structures and randomly drawn compounds.

Tested on: A673/TR/shEF
Assay: cell viability (LOESS-normalised, relative to median of negative controls) (log2 ratio); higher = more viable cells (less compound effect), active = hit call of the paper (over 3 MAD below the median)
Conditions: treatment time: 72 h
How it was run: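 Doxycycline, present or absent from 24 h before compounds, was used to induce EWS-FLI1 shRNA knockdown in A673/TR/shEF Ewing sarcoma cells at 1,500 per well in 384-well plates. Cells then received library compounds at two or more concentrations, or DMSO controls, for three days. Viability was measured by CellTiter-Glo luminescence on an Envision reader, and per-plate LOESS correction, division by the negative-control median and log2 transformation followed.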

[1] = 0.25 µM, library screen: screen1, EWS-FLI1 expression: high (no doxycycline)
[2] = 0.25 µM, library screen: screen1, EWS-FLI1 expression: low (doxycycline-induced shRNA knockdown)
[3] = 2.5 µM, library screen: screen1, EWS-FLI1 expression: high (no doxycycline)
[4] = 2.5 µM, library screen: screen1, EWS-FLI1 expression: low (doxycycline-induced shRNA knockdown)
[5] = 0.103 µM, library screen: screen3, EWS-FLI1 expression: high (no doxycycline)
[6] = 0.103 µM, library screen: screen3, EWS-FLI1 expression: low (doxycycline-induced shRNA knockdown)
[7] = 0.308 µM, library screen: screen3, EWS-FLI1 expression: high (no doxycycline)
[8] = 0.308 µM, library screen: screen3, EWS-FLI1 expression: low (doxycycline-induced shRNA knockdown)
[9] = 0.926 µM, library screen: screen3, EWS-FLI1 expression: high (no doxycycline)
[10] = 0.926 µM, library screen: screen3, EWS-FLI1 expression: low (doxycycline-induced shRNA knockdown)
[11] = 2.8 µM, library screen: screen3, EWS-FLI1 expression: high (no doxycycline)
[12] = 2.8 µM, library screen: screen3, EWS-FLI1 expression: low (doxycycline-induced shRNA knockdown)
[13] = 8.3 µM, library screen: screen3, EWS-FLI1 expression: high (no doxycycline)
[14] = 8.3 µM, library screen: screen3, EWS-FLI1 expression: low (doxycycline-induced shRNA knockdown)
[15] = 25 µM, library screen: screen3, EWS-FLI1 expression: high (no doxycycline)
[16] = 25 µM, library screen: screen3, EWS-FLI1 expression: low (doxycycline-induced shRNA knockdown)
[17] = 0.25 µM, library screen: screen2, EWS-FLI1 expression: high (no doxycycline)
[18] = 0.25 µM, library screen: screen2, EWS-FLI1 expression: low (doxycycline-induced shRNA knockdown)
[19] = 2.5 µM, library screen: screen2, EWS-FLI1 expression: high (no doxycycline)
[20] = 2.5 µM, library screen: screen2, EWS-FLI1 expression: low (doxycycline-induced shRNA knockdown)

Measured: cell viability (log2)

CCOC(=O)c1c[nH]c2ccc(OC)cc2c1=O
inactive: [1] 0.15 | [2] 0.1 | [3] 0.112 | [4] 0.121

CC(C)[C@@H](C)/C=C/[C@@H](C)[C@H]1CC[C@H]2C3=CC=C4C[C@@H](O)CC[C@]4(C)[C@H]3CC[C@]12C
inactive: [1] 0.0837 | [2] 0.11 | [3] 0.0787 | [4] 0.0538

COc1cc(Nc2c(C#N)cnc3cc(OCCCN4CCN(C)CC4)c(OC)cc23)c(Cl)cc1Cl
inactive: [5] 0.00802 | [6] 0.123 | [7] 0.0466 | [8] 0.063 | [9] 0.0151 | [10] 0.16 | [11] -0.0156 | [12] 0.139 | [13] -0.148 | [14] -0.136
active: [15] -1.59 | [16] -0.647

COc1cc(C(=O)OCCCN2CCCN(CCCOC(=O)c3cc(OC)c(OC)c(OC)c3)CC2)cc(OC)c1OC
inactive: [17] 0.105 | [18] 0.0948 | [19] 0.199 | [20] 0.123

COc1cc2c(Oc3ccc4[nH]c(C)cc4c3F)ncnc2cc1OCCCN1CCCC1
inactive: [5] 0.0825 | [6] 0.0561 | [7] 0.034 | [8] 0.013 | [9] 0.0586 | [10] 0.0142 | [11] 0.0459 | [12] 0.0297 | [13] -0.077 | [14] 0.092 | [15] 0.0238 | [16] 0.0041

O=C(O)CSc1nnc(-c2ccc(Cl)cc2Cl)n1-c1ccccc1
inactive: [1] 0.109 | [2] 0.165 | [3] 0.15 | [4] 0.122

COc1c(C(=O)O)ccc2c1CCC(C)(C)O2
inactive: [1] 0.0873 | [2] 0.0519 | [3] 0.206 | [4] -0.0164

CCOc1ccc(C(=O)Nc2ccc(NC(=O)CC)cc2)cc1Cl
inactive: [1] 0.102 | [2] 0.0179 | [3] 0.0812 | [4] -0.0835

CCOc1cc2ncc(C#N)c(Nc3ccc(OCc4ccccn4)c(Cl)c3)c2cc1NC(=O)/C=C/CN(C)C
inactive: [5] 0.0468 | [6] 0.0085 | [7] -0.038 | [8] -0.0155 | [9] -0.0139 | [10] -0.00326 | [11] -0.0436 | [12] -0.282 | [15] -0.035 | [16] -0.415
active: [13] -0.204 | [14] -0.529

CCOc1ccc(C(=O)Nc2cccc(OC)c2)cc1Cl
inactive: [1] 0.0358 | [2] 0.0408 | [3] 0.151 | [4] 0.0428

CCOc1cc2ncc(C#N)c(Nc3ccc(F)c(Cl)c3)c2cc1NC(=O)/C=C/CN(C)C
active: [11] -0.201 | [12] -0.422 | [15] -1.43 | [16] -0.678
inactive: [5] 0.06 | [6] 0.0264 | [7] 0.0695 | [8] 0.0377 | [9] 0.0744 | [10] -0.098 | [13] -0.14 | [14] -0.477

COc1cccc(-n2c(C)c(C(C)=O)c(C(C)=O)c2C)c1
inactive: [1] -0.0313 | [2] 0.00668 | [3] 0.0772 | [4] -0.0891

COc1cc(C(=O)NC2CCCCC2)c([N+](=O)[O-])cc1OC
inactive: [1] 0.122 | [2] 0.0996 | [3] 0.157 | [4] 0.0416

CC(=O)O[C@]1(C(=O)CO)[C@H](C)C[C@H]2[C@@H]3CCC4=CC(=O)C=C[C@]4(C)[C@@]3(F)[C@@H](O)C[C@@]21C
inactive: [1] 0.0305 | [2] -0.118 | [3] 0.0736 | [4] -0.0945

COc1ccc(/C=C(/NC(=O)c2ccccc2)C(=O)N2CCCCCC2)cc1OC
inactive: [1] 0.12 | [2] 0.0586 | [3] 0.088 | [4] 0.085

CC(C(=O)O)[C@H]1CCC2C3CC=C4C[C@@H](O)CC[C@]4(C)C3CC[C@@]21C (stereo partly drawn)
inactive: [1] 0.0415 | [2] 0.0559 | [3] 0.0699 | [4] -0.0298

CC1(C)CC(=O)C2=C(C1)Nc1ccccc1N(C(=O)Cc1ccc(Cl)cc1)C2c1cccnc1 (stereo not drawn)
inactive: [1] 0.0404 | [2] 0.0353 | [3] 0.127 | [4] 0.0963

CC1=C(C(=O)Nc2ccccc2Cl)C(c2ccc(F)cc2)NC(=O)N1 (stereo not drawn)
inactive: [1] 0.153 | [2] 0.0871 | [3] 0.0947 | [4] -0.018

CC1(C)CC2C1CCC1(CBr)CCC3C(CC(=O)O)C(=O)OC32C1 (stereo not drawn)
inactive: [1] 0.146 | [2] 0.038 | [3] 0.195 | [4] 0.152

CCN(CC)CCNC(=O)c1c(C)[nH]c(/C=C2\C(=O)Nc3ccc(F)cc32)c1C
active: [15] -0.697 | [16] -0.541
inactive: [5] 0.0562 | [6] 0.0683 | [7] 0.0856 | [8] 0.0784 | [9] -0.0103 | [10] 0.0749 | [11] -0.00223 | [12] 0.0762 | [13] -0.0922 | [14] 0.071

CCN(CC)CCNC(=O)c1cc(S(C)(=O)=O)ccc1OC
inactive: [1] 0.0293 | [2] 0.172 | [17] 0.198 | [18] 0.0568 | [3] 0.105 | [4] 0.182 | [19] 0.192 | [20] 0.0888

CCN(CC)CCNC(=O)c1ccc(N)cc1
inactive: [1] 0.0893 | [2] 0.128 | [17] 0.138 | [18] 0.0499 | [3] 0.121 | [4] 0.267 | [19] 0.308 | [20] 0.0657

C[N+]1(C)C2CC(OC(=O)C(O)(c3cccs3)c3cccs3)CC1C1OC12 (stereo not drawn)
inactive: [5] 0.0262 | [6] 0.0758 | [7] 0.0294 | [8] 0.0213 | [9] -0.023 | [10] 0.0295 | [11] 0.0205 | [12] 0.0567 | [13] 0.0784 | [14] 0.0507 | [15] 0.1 | [16] 0.116
